Assay results as given in PubChem BioAssay (NCATS).
Inconclusive results are not listed. Activity calls are given as the source filed them. Unless noted, calls follow the shape of the dose curve; as a rule, active = well fitted curve in the direction sought with a large enough effect; inconclusive = small, poorly fitted or top-dose-only effect, or another doubt; inactive = no such curve, though single readings can be large; an effect the other way counts as inactive or inconclusive.

Assays:
[1] = AP1 Signaling Pathway (AID 357; active = well fitted curve in either direction with a large enough effect, not every such curve was filed as active; also: % is scaled to controls: 0 for no effect and ±100 for the full control effect); settings: ME-180 AP-1-bla reporter, EGF-induced, beta-lactamase ratio, 5 h; at 7.69 µM (top of the series) unless noted
Summary of the method: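 AP-1-bla ME-180 cells with beta-lactamase reporter under AP-1 response element, stimulated with EC50 EGF; compounds titrated, 5 hours at 37 degrees Celsius. CCF4 read at 460/530 nm ratio; positive and negative modulators judged by AC50.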

[2] = molecular target: Cytochrome P450 1A2 (Homo sapiens) (UniProt P05177); assay: p450-cyp1a2 (AID 410; calls by dose curve;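 also: -100% = full effect of reference inhibitor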)
Summary of the method: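 Inhibition was calculated relative to 57 uM furafylline (full inhibition). The reaction used human CYP1A2 at 20nM with Luciferin-ME at its Km, 100uM, driven by an NADPH-regenerating system for 60 min at room temperature.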

[3] = molecular target: Glucocorticoid receptor (Homo sapiens) (UniProt P04150); assay: GR-GFP Redistribution (AID 450;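 active = compounds whose dose series gives a full or clear partial fitted curve of increased nuclear translocation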; also: potency is read from the fitted curve at half-maximal effect); settings: U2OS GR-GFP nuclear translocation, laser cytometry, 2 h
[4] = molecular target: Mitogen-activated protein kinase 10 (Mus musculus) (UniProt Q61831); assay: JNK3 AlphaScreen Assay (AID 530; active = well fitted curve in either direction with a large enough effect, not every such curve was filed as active;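 also: kinase came from lysate of stimulated human HepG2 cells; signal reports phosphorylation of biotinylated GST-cJun 1-79 at Ser73 with 10 µM ATP; % is scaled to controls: 0 for no effect and ±100 for the full control effect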)
Summary of the method: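 qHTS format: compounds tested as titrations against IL-1beta/TNF-alpha-activated HepG2 lysate JNK3 with biotin-GST-cJun substrate and 10 uM ATP at room temperature. Loss of anti-phospho-cJun AlphaScreen signal indicates inhibition.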

[5] = molecular target: 3',5'-cyclic-AMP phosphodiesterase 4B (Homo sapiens) (UniProt Q07343); assay: qHTS Assay for Inhibitors of PDE-IV (AID 607; active = well fitted activation curve with a large enough effect in the main read-out, with a control signal flat, not every such curve was filed as active; also: % of control where 0% means no effect)
Summary of the method: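 ACTOne HEK293 cells carry a modified cAMP-gated CNG channel and express endogenous PDE4; plated 1000 cells/well, compounds up to 22.9 uM final. Membrane-potential dye fluorescence (ex 535/em 590) was read; parental cells received 10 uM forskolin + 100 uM RO 20-1724.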

[6] = molecular target: Guanine nucleotide-binding protein G(i) subunit alpha-1 (Homo sapiens) (UniProt P63096); assay: qHTS Assay for Inhibitors of RGS12 GoLoco Motif Activity (Green Fluorophore) (AID 879);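 also: 0% = labeled peptide with Gαi1 and full inhibition = labeled peptide alone without protein; negative values mean loss of peptide binding seen as reduced polarization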
Chain of Guanine nucleotide-binding protein G(i) subunit alpha-1 (Homo sapiens) (P63096 whole entry, looked up): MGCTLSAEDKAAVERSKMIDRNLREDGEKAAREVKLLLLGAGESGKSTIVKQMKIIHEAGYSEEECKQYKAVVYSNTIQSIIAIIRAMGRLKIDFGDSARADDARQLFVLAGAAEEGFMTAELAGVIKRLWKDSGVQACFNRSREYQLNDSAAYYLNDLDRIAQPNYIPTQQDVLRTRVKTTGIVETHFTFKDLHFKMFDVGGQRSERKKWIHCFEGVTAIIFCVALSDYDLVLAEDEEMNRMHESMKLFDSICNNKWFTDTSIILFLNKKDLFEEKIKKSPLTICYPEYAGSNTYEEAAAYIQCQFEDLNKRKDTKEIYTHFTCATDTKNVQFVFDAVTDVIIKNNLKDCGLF
Summary of the method: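 Fluorescence polarization assay: 50 nM Gαi1 with 10 nM FITC-labeled RGS12 GoLoco peptide in 10 mM Tris pH 7.5, 150 mM NaCl, 0.1 mM GDP, 0.05% NP40, 10 min at room temperature with compound.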

[7] = molecular target: Cytochrome P450 3A4 (Homo sapiens) (UniProt P08684); assay: qHTS Assay for Inhibitors and Substrates of Cytochrome P450 3A4 (AID 884); also: % is scaled to controls: 0 for no effect and ±100 for the full control effect; nearly all actives have a fitted effect of over 50% in size
Summary of the method: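 20 nM human CYP3A4 with 25 uM Luciferin-PPXE (at KM) in 200 mM KPO4, preincubated 10 min with compound; NADPH regeneration started a 60 min RT reaction. Luciferin detected by luminescence, normalized to 57 uM ketoconazole as full inhibition.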

[8] = qHTS Assay for Identification of Small Molecule Agonists for Hypoxia Response Element Signaling Pathway (AID 914; active = well fitted activation curve with a large enough effect in the signal ratio, with a control signal flat, not every such curve was filed as active; the % refers to the signal ratio; also: % of control where 0% means no effect); settings: ME-180 (cervical carcinoma) HRE-bla reporter, beta-lactamase ratio, CoCl2, 17 h; activation: active compounds read high
Summary of the method: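 Read-out: CCF4 FRET ratio of 460nm to 530nm emission (excitation 405nm) after 2.5 hours at room temperature, taken from HRE-bla ME-180 cells that had been exposed to compound and EC50 CoCl2 for 17 hours.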

[9] = qHTS Assay for Identification of Small Molecule Agonists for Thrombopoietin (TPO) Signaling Pathway (AID 917); also: % is scaled to controls: 0 for no effect and ±100 for the full control effect
Summary of the method: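 Luminescence from a Glycoprotein IIb promoter–driven luciferase reporter served as read-out in murine Ba/F3 cells carrying the human TPO receptor. Cells, deprived of IL-3 overnight, received compounds with 26 pM TPO and were incubated 24 hrs at 37 C.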

[10] = molecular target: Muscarinic acetylcholine receptor M1 (Rattus norvegicus) (UniProt P08482); assay: qHTS Assay for Antagonists of Acetylcholine Muscarinic M1 Receptor: Measurement of IP-One Response (AID 944); also: nearly all actives have a fitted effect of over 75% in size
Summary of the method: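 Steps: plate transfected CHO-M1 cells overnight; add test compound, 10 min; add carbachol (200 nM, EC80) in stimulation buffer with LiCl; incubate 30 min; add labelled IP1 tracer and anti-IP1 antibody in lysis buffer; read HTRF after 10 min.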

[11] = molecular target: Pyruvate kinase (Leishmania mexicana) (UniProt Q27686); assay: qHTS Validation Assay for Inhibitors of Leishmania Mexicana Pyruvate Kinase (AID 945);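 also: 0% = DMSO only neutral control wells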
Summary of the method: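 Substrate mix (0.5 mM PEP, 0.1 mM ADP, 7 mM MgCl2, 50 mM KCl, pH 7.2 imidazole) received compound by pin tool, then 0.2 nM LmPYK E451W. After 1 h at room temperature, PKLight was added and luminescence measured.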

[12] = molecular target: Pyruvate kinase PKM (Homo sapiens) (UniProt P14618); assay: qHTS Assay for Activators of Human Muscle Pyruvate Kinase (AID 954; active = well fitted curve in the direction sought with a large enough effect, not every such curve was filed as active;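 also: 0% = uninhibited enzyme and -100% = no enzyme or full thiadiazolimine inhibition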)
Summary of the method: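 Luminescence from a luciferase ATP-detection/stop reagent reported PKM2 activity. Reactions contained 0.1 nM purified human enzyme, 0.5 mM PEP, 0.1 mM ADP and 7 mM MgCl2 at pH 7.2, run 1 h at RT.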

[13] = molecular target: Alpha-galactosidase A (Homo sapiens) (UniProt P06280); assay: Counterscreen for Glucocerebrosidase Inhibitors: qHTS Assay for Human alpha-Galactosidase at pH 4.5 (AID 992); also: 0% is about no effect
Chain of Alpha-galactosidase A (Homo sapiens) (P06280 whole entry, looked up): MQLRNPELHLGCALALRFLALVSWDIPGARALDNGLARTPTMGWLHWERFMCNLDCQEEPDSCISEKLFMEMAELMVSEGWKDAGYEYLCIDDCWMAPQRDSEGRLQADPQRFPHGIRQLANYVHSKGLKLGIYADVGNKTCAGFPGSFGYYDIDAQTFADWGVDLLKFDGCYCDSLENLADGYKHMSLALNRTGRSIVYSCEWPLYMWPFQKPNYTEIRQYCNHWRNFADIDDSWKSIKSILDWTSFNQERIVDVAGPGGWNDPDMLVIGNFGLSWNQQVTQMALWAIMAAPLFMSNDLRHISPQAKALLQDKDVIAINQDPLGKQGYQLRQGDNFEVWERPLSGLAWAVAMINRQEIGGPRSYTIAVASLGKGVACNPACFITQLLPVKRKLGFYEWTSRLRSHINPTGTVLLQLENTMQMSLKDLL
Summary of the method: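 Enzyme at 2 nM final was combined with compound (0.7 nM to 77 uM) and 80 uM 4-methylumbelliferyl alpha-D-galactopyranoside in 50 mM citric acid, 0.005% Tween-20, pH 4.5. After 20 min at room temperature, fluorescence was read (Ex 365/Em 440 nm); AC50 came from Hill fits.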

[14] = molecular target: alpha-glucosidase (Oryza sativa, rice) (UniProt Q653V4); assay: Counterscreen for Glucocerebrosidase Inhibitors: qHTS Assay for Rice alpha-Glucosidase at pH 5.0 (AID 997);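 also: 0% = full activity with enzyme and -100% = basal without enzyme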
Summary of the method: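 Rice alpha-glucosidase (4 nM final) with 400 uM 4-methylumbelliferyl-alpha-D-glucopyranoside in citrate buffer pH 5.0, 20 min at room temperature, stopped at pH 10; fluorescence 365/440 nm, compounds 0.7 nM–77 uM, AC50 from Hill fits.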

[15] = molecular target: DNA repair nuclease/redox regulator APEX1 (Homo sapiens) (UniProt P27695); assay: qHTS Validation Assay for Inhibitors of the Human Apurinic/apyrimidinic Endonuclease 1 (APE1) (AID 1705;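 also: TAMRA fluorescence gain over two minutes as APE1 cuts a quenched THF abasic duplex; % is scaled to controls: 0 for no effect and ±100 for the full control effect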)
Chain of DNA repair nuclease/redox regulator APEX1 (Homo sapiens) (P27695 whole entry, looked up): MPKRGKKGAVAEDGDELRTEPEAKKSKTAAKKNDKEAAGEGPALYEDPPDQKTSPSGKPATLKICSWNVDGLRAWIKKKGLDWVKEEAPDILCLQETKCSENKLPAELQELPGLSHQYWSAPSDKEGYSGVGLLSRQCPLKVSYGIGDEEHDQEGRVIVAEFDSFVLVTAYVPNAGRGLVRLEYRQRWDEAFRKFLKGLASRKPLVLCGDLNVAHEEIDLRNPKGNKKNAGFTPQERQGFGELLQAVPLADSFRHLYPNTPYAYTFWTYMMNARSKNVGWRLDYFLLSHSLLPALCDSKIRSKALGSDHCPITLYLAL
Summary of the method: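 qHTS, 1536-well. APE1 + cpd 15 min RT → 50 nM TAMRA/BHQ-2 THF-abasic dsDNA substrate → kinetic fluorescence, 3 reads/60 s; delta(read3−read1) = reaction progress. No-enzyme buffer = negative control.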

[16] = Counterscreen for APE1 Inhibitors: Fluorescent Dye Displacement Validation Assay (AID 1707);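 also: plate controls were ThO with dsDNA and no compound for no effect and ThO without dsDNA for full effect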
Summary of the method: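 Thiazole Orange displacement from dsDNA: 250 nM ThO with 50 nM TAMRA-labelled abasic-site (tetrahydrofuran) duplex in 50 mM Tris-HCl pH7.5, 50mM NaCl, 2 mM MgCl2, 0.01% Tween-20. Loss of endpoint fluorescence (ex 480 nm, em 540 nm) flags DNA binders.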

[17] = qHTS for differential inhibitors of proliferation of Plasmodium falciparum line 7G8 (AID 1815);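 also: parasite growth measured after three days of incubation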; also: potency is read from the fitted curve at half-maximal effect;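 as to activity change, negative = inhibition: plate controls were vehicle wells for no effect and reference inhibitor wells for full effect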
[18] = qHTS for differential inhibitors of proliferation of Plasmodium falciparum line GB4 (AID 1816); settings: Potency: Plasmodium falciparum GB4 proliferation inhibition;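 also: parasite growth measured after 72 h incubation; 0% = vehicle DMSO and -100% = reference inhibitor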
[19] = qHTS for differential inhibitors of proliferation of Plasmodium falciparum line 3D7 (AID 1876);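 also: parasite growth measured after three days of culture; 0% = vehicle wells and -100% = reference inhibitor wells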
[20] = qHTS for differential inhibitors of proliferation of Plasmodium falciparum line D10 (AID 1877);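 also: parasites grown with compound for 72 h before DNA staining; plate controls were vehicle wells for no effect and reference inhibitor wells for full effect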
[21] = qHTS for differential inhibitors of proliferation of Plasmodium falciparum line W2 (AID 1883); settings: Potency: Plasmodium falciparum W2 proliferation inhibition;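 also: parasites grown with compound for 72 h before lysis and staining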; also: potency is read from the fitted curve at half-maximal effect;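 as to activity change, negative = inhibition: 0% = vehicle wells and -100% = control inhibitor wells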
[22] = qHTS for differential inhibitors of proliferation of Plasmodium falciparum line HB3 (AID 1886); settings: Potency: Plasmodium falciparum HB3 proliferation inhibition;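 also: parasites grown with compound for 72 h before SYBR Green readout; plate controls were vehicle for no effect and reference inhibitor for full effect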
[23] = qHTS Assay for Modulators of Human Peripheral Myelin Protein 22 (PMP22) Expression/Activity (AID 1967; active = well fitted curve in the direction sought with a large enough effect in the signal ratio; the % refers to the signal ratio;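 also: 0% = untreated cells and 100% end not stated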)
Summary of the method: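 Luminescence ratio of Pmp22 promoter-driven green luciferase to EF-alpha-driven red luciferase, in engineered mouse MSC80 Schwann cells, served as read-out. Compounds were incubated 24h; untreated cells defined 0% Activity; curves were classified by r2, magnitude and activity.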

[24] = molecular target: Ferritin light chain (Equus caballus) (UniProt P02791); assay: qHTS Validation Assay for Identification of Novel General Anesthetics (AID 2323); also: % is scaled to controls: 0 for no effect and ±100 for the full control effect
Summary of the method: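 Fluorescence at 535 nm (excitation 380 nm) reported loss of 1-AMA binding to horse-spleen apoferritin (10 uM) in PBS with 50% saturated 1-aminoanthracene, after 10 min room-temperature incubation with compound; values from Hill fits of normalized response.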

[25] = molecular target: ATP-dependent DNA helicase Q1 (Homo sapiens) (UniProt P46063); assay: qHTS Validation Assay for Inhibitors of RecQ-Like Dna Helicase 1 (RECQ1) (AID 2353);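 also: plate controls were DMSO vehicle for no effect and enzyme-free control for full effect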
Chain of ATP-dependent DNA helicase Q1 (Homo sapiens) (P46063 whole entry, looked up): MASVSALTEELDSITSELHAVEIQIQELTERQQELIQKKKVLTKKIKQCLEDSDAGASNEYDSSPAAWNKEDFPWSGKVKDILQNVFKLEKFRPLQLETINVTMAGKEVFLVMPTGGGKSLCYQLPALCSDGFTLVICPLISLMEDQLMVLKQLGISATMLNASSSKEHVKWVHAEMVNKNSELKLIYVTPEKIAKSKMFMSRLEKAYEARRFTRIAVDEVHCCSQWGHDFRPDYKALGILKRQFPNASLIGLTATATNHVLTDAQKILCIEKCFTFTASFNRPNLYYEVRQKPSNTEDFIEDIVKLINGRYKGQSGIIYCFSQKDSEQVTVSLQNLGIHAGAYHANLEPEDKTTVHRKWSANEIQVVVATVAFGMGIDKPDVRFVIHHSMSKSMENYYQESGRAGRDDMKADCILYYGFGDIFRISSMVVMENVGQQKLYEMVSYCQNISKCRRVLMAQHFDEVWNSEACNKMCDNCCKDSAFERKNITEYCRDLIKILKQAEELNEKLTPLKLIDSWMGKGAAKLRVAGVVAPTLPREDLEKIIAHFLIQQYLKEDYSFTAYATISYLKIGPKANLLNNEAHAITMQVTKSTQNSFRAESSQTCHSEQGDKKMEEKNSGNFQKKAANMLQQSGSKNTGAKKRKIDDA
Summary of the method: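 50 nM RECQ1T1 preincubated 15 min with compound in Tris pH 8.0 buffer with MgCl2, DTT, Tween-20 and 2.5 ug/ml poly(dI-dC); started with 200 nM TAMRA/BHQ-2 forked duplex and 2 mM ATP. Unwinding read as fluorescence (525/598 nm), two reads 2 h apart.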

[26] = molecular target: RecQ-like DNA helicase BLM (Homo sapiens) (UniProt P54132); assay: qHTS Validation Assay for Inhibitors of Bloom's syndrome helicase (BLM) (AID 2364);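 also: plate controls were DMSO vehicle for no effect and enzyme-free control for full effect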
Summary of the method: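 50 nM BLM preincubated 15 min at room temperature with compound in pH 8.0 Tris buffer containing 2.5 ug/ml poly(dI-dC); started with 200 nM TAMRA/BHQ-2 forked duplex and 2 mM ATP (final). Unwinding read as TAMRA fluorescence increase, two reads 2 h apart.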

[27] = Validation screen for small molecules that induce DNA re-replication in MCF 10A normal breast cells (AID 463097); also: 0% is about no effect; nearly all actives have a fitted effect of over 60% in size
Summary of the method: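 Image-based qHTS: normal breast cells are incubated with compound for 48 hr, stained with Hoechst, and scanned for total nuclear fluorescence. Compounds raising the fraction of nuclei with elevated DNA content count as re-replication inducers.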

[28] = Quantitative high throughput screen for delayed death inhibitors of the malarial parasite plastid, 96 hour incubation (AID 488745);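 also: luciferase-expressing P. falciparum in erythrocytes at 2% hematocrit and 0.1% parasitemia; % is scaled to controls: 0 for no effect and ±100 for the full control effect; nearly all actives have a fitted effect of over 70% in size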
Summary of the method: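 Growth of reporter-bearing P. falciparum in red cells is measured after 96 h with compound, covering two erythrocytic cycles. Luminescence from the integrated luciferase serves as the growth signal.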

[29] = Quantitative high throughput screen for delayed death inhibitors of the malarial parasite plastid, 48 hour incubation (AID 488752); also: % is scaled to controls: 0 for no effect and ±100 for the full control effect; nearly all actives have a fitted effect of over 65% in size
Summary of the method: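 One parasite generation (48 h, 37 C, 5% CO2) of luciferase-reporter P. falciparum in erythrocytes is run with test compound; decreased luminescence indicates inhibited growth.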

[30] = molecular target: M-phase phosphoprotein 8 (Homo sapiens) (UniProt Q99549); assay: qHTS Validation Assay for Inhibitors for MPP8 Chromodomain Interactions with Methylated Histone Tails (AID 488949);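 also: 50 nM MPP8 with 50 nM peptide preformed then compounds added for 30 min; AlphaScreen signal from MPP8 chromodomain bound to biotinylated H3K9me3 peptide; top concentration of the series differs between compounds; % is scaled to controls: 0 for no effect and ±100 for the full control effect; nearly all actives have a fitted effect of over 55% in size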
Chain of M-phase phosphoprotein 8 (Homo sapiens) (Q99549 whole entry, looked up): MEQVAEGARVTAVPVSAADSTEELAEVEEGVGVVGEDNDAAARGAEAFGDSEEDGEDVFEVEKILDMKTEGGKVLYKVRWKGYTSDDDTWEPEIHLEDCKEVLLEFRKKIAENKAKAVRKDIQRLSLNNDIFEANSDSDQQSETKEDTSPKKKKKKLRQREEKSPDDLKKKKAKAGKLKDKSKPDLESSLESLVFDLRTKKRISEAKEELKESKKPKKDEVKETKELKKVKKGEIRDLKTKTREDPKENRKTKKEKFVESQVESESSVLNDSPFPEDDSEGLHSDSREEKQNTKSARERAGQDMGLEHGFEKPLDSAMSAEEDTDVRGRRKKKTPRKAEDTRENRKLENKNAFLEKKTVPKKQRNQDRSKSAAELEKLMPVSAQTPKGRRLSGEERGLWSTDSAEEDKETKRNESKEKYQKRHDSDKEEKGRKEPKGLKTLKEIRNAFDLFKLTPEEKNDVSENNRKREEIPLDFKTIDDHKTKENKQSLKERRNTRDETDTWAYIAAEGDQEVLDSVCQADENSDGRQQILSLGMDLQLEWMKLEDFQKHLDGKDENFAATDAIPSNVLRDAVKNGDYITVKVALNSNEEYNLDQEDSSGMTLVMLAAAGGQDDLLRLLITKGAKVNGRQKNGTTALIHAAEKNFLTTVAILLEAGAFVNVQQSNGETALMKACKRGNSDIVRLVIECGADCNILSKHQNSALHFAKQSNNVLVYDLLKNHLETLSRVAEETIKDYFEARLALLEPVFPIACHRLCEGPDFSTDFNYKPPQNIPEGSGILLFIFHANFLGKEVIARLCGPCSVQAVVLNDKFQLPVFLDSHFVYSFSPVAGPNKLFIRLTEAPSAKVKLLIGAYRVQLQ
Summary of the method: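 50 nM MPP8 + 50 nM b-H3K9me3 peptide, PBS pH 7.4/0.01% Tween-20, 30 min RT; + cpd 30 min RT; + AlphaScreen donor/Ni-chelate acceptor beads 10 ug/mL final, 30 min dark; luminescence read.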

[31] = molecular target: Transient receptor potential cation channel subfamily V member 1 (Homo sapiens) (UniProt Q8NER1); assay: HTS Assay for Compounds that Act as Enhancers of the Vanilloid Receptor 1 (AID 488979); also: 0% is about no effect
Chain of Transient receptor potential cation channel subfamily V member 1 (Homo sapiens) (Q8NER1 whole entry, looked up): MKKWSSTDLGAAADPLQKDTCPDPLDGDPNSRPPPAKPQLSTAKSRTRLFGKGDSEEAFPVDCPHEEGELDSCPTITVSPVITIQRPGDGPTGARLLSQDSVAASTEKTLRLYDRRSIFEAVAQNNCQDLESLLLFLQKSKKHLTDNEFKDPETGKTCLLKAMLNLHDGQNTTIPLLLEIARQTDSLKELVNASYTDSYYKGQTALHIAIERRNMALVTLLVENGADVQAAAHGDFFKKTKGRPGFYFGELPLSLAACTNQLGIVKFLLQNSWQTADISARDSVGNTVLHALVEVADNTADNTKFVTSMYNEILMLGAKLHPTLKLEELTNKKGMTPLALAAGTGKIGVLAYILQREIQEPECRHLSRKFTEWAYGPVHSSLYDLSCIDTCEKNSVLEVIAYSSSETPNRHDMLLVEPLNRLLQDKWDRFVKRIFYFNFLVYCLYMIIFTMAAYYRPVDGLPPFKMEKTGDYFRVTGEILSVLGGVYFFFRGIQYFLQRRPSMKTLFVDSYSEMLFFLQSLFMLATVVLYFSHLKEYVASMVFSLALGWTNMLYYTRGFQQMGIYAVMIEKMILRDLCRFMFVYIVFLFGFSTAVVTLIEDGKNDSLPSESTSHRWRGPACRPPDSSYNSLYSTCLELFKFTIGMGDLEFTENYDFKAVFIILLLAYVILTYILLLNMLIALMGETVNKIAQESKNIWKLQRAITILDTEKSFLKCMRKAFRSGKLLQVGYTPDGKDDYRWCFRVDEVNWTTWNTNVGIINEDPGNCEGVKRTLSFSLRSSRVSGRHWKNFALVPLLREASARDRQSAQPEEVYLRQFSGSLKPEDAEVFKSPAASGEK
Summary of the method: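 TRPV1 cells loaded with Fluo-8 calcium dye; compound added and Ca2+ signal (ex 480/em 520 nm) followed 3 min, then capsaicin at EC20 added and read 2 more min to detect enhancement.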

[32] = molecular target: Thyrotropin receptor (Homo sapiens) (UniProt P16473); assay: qHTS Assay for Antagonists of the Thyroid Stimulating Hormone Receptor (AID 488980); also: 0% is about no effect
Chain of Thyrotropin receptor (Homo sapiens) (P16473 whole entry, looked up): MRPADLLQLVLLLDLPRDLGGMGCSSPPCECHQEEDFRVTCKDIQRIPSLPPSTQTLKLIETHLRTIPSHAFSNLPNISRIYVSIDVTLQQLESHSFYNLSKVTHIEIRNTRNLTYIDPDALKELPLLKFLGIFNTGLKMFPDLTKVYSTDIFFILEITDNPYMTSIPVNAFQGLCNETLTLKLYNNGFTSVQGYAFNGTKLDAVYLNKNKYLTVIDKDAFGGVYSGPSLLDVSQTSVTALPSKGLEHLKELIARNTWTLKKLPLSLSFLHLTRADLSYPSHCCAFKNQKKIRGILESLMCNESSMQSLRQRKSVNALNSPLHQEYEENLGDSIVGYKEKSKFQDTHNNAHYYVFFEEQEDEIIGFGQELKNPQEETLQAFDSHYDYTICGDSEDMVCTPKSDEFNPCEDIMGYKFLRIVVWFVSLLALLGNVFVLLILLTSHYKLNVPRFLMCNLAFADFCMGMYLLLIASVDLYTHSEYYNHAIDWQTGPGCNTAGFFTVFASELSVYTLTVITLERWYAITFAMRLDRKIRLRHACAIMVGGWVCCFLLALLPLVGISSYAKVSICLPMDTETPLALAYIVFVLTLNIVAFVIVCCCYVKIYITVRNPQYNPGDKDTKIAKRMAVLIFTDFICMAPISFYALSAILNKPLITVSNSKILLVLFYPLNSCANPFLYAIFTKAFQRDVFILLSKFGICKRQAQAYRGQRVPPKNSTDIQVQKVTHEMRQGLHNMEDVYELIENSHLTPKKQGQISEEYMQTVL
Summary of the method: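 Readout is cAMP by HTRF competition between cellular cAMP and cAMP-d2 for a cryptate-labelled antibody. Antagonism was assessed in TSHR-transfected HEK293 cells stimulated with 4 nM TSH (EC80, final) in the presence of RO 20-1724.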

[33] = molecular target: Thyrotropin-releasing hormone receptor (Homo sapiens) (UniProt P34981); assay: qHTS for Small Molecule Agonists and Allosteric Enhancers of Human TRH Receptor: Validation Screen for Agonists (AID 493127;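 active = calcium activation more than 3 SD above the typical response in the agonist read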;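 also: intracellular calcium rise by fluo-8 fluorescence before TRH EC20 addition; 0% is about no effect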); settings: TRH receptor agonist cell assay; at 2 µM; active compounds read high
Chain of Thyrotropin-releasing hormone receptor (Homo sapiens) (P34981 whole entry, looked up): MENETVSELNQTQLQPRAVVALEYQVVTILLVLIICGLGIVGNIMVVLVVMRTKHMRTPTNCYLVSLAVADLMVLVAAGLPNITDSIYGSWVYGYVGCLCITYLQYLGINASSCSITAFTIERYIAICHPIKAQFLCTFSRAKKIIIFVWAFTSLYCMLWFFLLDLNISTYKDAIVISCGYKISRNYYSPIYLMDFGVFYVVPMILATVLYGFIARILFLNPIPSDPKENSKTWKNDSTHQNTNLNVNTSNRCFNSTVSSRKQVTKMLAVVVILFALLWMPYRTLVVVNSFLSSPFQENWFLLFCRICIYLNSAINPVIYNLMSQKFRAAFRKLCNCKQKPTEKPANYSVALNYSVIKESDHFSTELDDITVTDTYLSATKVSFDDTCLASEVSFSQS
Summary of the method: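 Gq-coupled calcium mobilization in TRHR cells after compound addition, monitored kinetically with fluo-8 dye on an FDSS reader.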

[34] = molecular target: Galactokinase (Homo sapiens) (UniProt P51570); assay: qHTS Validation Assay for Inhibitors of Human Galactokinase (GALK) (AID 493189); also: 0% is about no effect
Chain of Galactokinase (Homo sapiens) (P51570 whole entry, looked up): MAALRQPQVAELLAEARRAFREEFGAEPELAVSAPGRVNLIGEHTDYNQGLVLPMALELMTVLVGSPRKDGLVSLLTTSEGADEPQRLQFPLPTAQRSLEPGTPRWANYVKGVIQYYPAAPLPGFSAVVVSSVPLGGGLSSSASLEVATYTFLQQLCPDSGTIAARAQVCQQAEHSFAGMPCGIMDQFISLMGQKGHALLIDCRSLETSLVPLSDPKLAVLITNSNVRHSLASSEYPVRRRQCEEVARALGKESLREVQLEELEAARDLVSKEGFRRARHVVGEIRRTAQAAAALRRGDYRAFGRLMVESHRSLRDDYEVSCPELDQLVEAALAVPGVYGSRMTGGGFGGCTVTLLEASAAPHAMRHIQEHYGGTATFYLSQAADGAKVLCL
Summary of the method: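 5 nM GALK / 100 uM galactose / 35 uM ATP, 20 mM HEPES pH8.0, 5 mM MgCl2, 60 mM NaCl, 1 mM DTT, 0.01% BSA (final). RT 1 h; Kinase-Glo Plus luminescence.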

[35] = Validation screen for small molecules that induce DNA re-replication in SW480 colon adenocarcinoma cells (AID 504364); also: 0% is about no effect
Summary of the method: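 Cells are treated 48 hr with test compound, stained 40 min with Hoechst at 37 C, and scanned for nuclear fluorescence; compounds inducing re-replication increase nuclei with elevated intensity.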

[36] = molecular target: Endonuclease 4 (Escherichia coli (strain K12)) (UniProt P0A6C1); assay: Counterscreen for APE1 Inhibitors: qHTS Validation Assay for Inhibitors of Endonuclease IV (AID 1708); also: % is scaled to controls: 0 for no effect and ±100 for the full control effect
Summary of the method: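 Cleavage of a quenched abasic-site DNA duplex (50 nM, 5'-TAMRA, 3'-BHQ-2) by 2 nM enzyme is followed as fluorescence increase. Compounds are preincubated with enzyme 15 min at room temperature before substrate addition.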

O=S(=O)(O)C1CCNCC1
inactive: activity change, negative = inhibition [1] 5.14% [at 38 µM] | Potency [2] | Potency [3] > 46 µM | Potency [4] | Potency [5] | Potency [6] | Potency [7] | activation [8] 1.41% | outcome [9] | Potency [10] | outcome [11] | outcome [12] | outcome [13] | outcome [14] | Potency [15] | outcome [16] | Potency [17] | Potency [18] | Potency [19] | Potency [20] | Potency [21] | Potency [22] | outcome [23] | outcome [24] | outcome [25] | Potency [26] | Potency [27] | Potency [28] | Potency [29] | Potency [30] | outcome [31] | outcome [32] | activation [33] 0.125% | outcome [34] | Potency [35]

C#C[C@]1(O)CC[C@H]2C3CCC4=Cc5oncc5CC4(C)C3CCC21C (stereo partly drawn)
inactive: Potency [15] | outcome [16] | Potency [36] | outcome [25] | Potency [29] | Potency [30] | outcome [31] | outcome [32] | activation [33] 1.44% | outcome [34] | Potency [35]
active: Potency [17] 8.91 µM | Potency [21] 8.91 µM
